Experimental data published in PubChem BioAssay (NCATS).
Unmarked numbers belong to inactive results. Results filed as inconclusive are left out. Where a call stands in place of a potency, no number is given. Activity calls are given as the source filed them. Unless noted, calls follow the shape of the full dose curve.

Legend:
[1] = target: Glucocorticoid receptor (Homo sapiens) (UniProt P04150); experiment: GR-GFP Redistribution (AID 450;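 active = compounds whose dose series gives a full or clear partial fitted curve of increased nuclear translocation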; also: potency is read from the fitted curve at half-maximal effect); conditions: U2OS GR-GFP nuclear translocation, laser cytometry, 2 h
[2] = target: Mitogen-activated protein kinase 10 (Mus musculus) (UniProt Q61831); experiment: JNK3 AlphaScreen Assay (AID 530; active = well fitted curve in either direction with a large enough effect, not every such curve was filed as active;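 also: kinase came from lysate of stimulated human HepG2 cells; signal reports phosphorylation of biotinylated GST-cJun 1-79 at Ser73 with 10 µM ATP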); conditions: JNK3 lysate, c-Jun phosphorylation; series mostly up to 57.1 µM
Procedure, shortened: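 Phosphorylation of biotinylated GST-cJun(1-79) at Ser73 is measured by AlphaScreen proximity luminescence. Enzyme is JNK3 in HepG2 lysates activated with interleukin-1beta and tumor necrosis factor alpha; ATP is 10 uM final.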

[3] = Validation screen for inhibitors of Lassa infection (AID 463096); conditions: Lassa virus infection, cell-based; series mostly up to 46.1 µM
[4] = target: Alpha-galactosidase (Coffea arabica) (UniProt Q42656); experiment: Counterscreen for Glucocerebrosidase Inhibitors: qHTS Assay for Coffee Bean alpha-Galactosidase at pH 4.5 (AID 957; active = well fitted curve in the direction sought with a large enough effect; an effect the other way counts as inactive or inconclusive); conditions: purified coffee bean alpha-galactosidase, fluorogenic substrate; series mostly up to 76.9 µM
Procedure, shortened: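 Enzyme is added first (2 nM final), then compounds titrated from 0.7 nM to 77 uM, then 80 uM 4-methylumbelliferyl alpha-D-galactopyranoside; after 20 min at room temperature a pH 10 NaOH/glycine stop precedes fluorescence reading at 365/440 nm.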

[5] = target: Alpha-galactosidase (Coffea arabica) (UniProt Q42656); experiment: Counterscreen for Glucocerebrosidase Inhibitors: qHTS Assay for Coffee Bean alpha-Galactosidase at pH 5.9 (AID 998; active = well fitted curve in the direction sought with a large enough effect; an effect the other way counts as inactive or inconclusive); conditions: coffee bean alpha-galactosidase enzyme assay; series mostly up to 76.9 µM
Procedure, shortened: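 In 50 mM citric acid pH 5.9 with 0.005% Tween-20, coffee bean enzyme hydrolyses 80 uM 4-MU alpha-D-galactopyranoside over 20 min at RT. Activity is normalized to controls; AC50 comes from Hill-modelled concentration-response data.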

Sequence of Glucocorticoid receptor (Homo sapiens) (P04150 whole entry, looked up): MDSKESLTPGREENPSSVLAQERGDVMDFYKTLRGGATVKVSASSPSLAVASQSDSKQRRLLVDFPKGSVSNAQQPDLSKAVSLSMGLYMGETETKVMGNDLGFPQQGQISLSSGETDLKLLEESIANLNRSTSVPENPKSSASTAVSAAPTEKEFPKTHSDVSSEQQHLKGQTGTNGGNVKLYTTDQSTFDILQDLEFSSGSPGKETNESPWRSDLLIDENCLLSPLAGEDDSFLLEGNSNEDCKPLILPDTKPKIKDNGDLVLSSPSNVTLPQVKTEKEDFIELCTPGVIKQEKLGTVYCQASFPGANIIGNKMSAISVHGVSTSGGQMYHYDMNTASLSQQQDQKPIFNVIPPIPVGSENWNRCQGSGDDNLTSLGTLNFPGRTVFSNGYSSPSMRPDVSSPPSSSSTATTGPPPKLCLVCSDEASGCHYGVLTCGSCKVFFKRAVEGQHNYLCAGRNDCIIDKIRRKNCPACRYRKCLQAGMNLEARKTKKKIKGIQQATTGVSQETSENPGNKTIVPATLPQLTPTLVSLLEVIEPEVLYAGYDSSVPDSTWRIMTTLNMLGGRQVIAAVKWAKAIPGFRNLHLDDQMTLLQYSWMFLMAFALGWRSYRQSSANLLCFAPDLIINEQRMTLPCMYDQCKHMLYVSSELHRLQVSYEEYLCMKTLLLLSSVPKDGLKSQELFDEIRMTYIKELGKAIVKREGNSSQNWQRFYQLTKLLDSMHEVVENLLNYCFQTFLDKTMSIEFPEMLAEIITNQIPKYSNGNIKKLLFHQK
Sequence of Alpha-galactosidase (Coffea arabica) (Q42656 whole entry, looked up): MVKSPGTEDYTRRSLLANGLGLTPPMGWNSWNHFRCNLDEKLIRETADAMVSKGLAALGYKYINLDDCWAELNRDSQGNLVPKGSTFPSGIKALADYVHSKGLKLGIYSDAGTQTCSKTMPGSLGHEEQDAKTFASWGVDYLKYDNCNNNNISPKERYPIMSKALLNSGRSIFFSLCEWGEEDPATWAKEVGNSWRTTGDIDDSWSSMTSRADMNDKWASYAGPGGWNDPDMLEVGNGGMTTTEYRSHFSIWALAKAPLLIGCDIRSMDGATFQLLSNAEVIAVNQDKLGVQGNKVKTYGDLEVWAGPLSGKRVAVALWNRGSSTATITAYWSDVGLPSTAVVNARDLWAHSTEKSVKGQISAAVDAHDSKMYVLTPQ

Which results are given for `CC1=CC(=O)C2=C(C)C[C@H](O)[C@@H]3[C@@H](OC(=O)[C@H]3C)[C@H]12`?
Potency [1]: > 46 µM; outcome [2]: inactive

Which Potency [3] does the source give for `CNC(=O)[C@H]1O[C@@H](n2cnc3c(NCc4cccc(I)c4)ncnc32)[C@H](O)[C@H]1O` here?
Its Potency is “inactive”.

With `Nc1ncnc2c1ncn2[C@@H]1O[C@H](C(=O)NC2CC2)[C@H](O)[C@H]1O` as the compound, how does the Potency [3] read?
The Potency was “inactive”.

With `COc1cc2c(cc1O)CCN[C@H]2C` as the compound, how does the Potency [1] read?
The Potency was over 46 µM.

And the outcome [2]?
Its outcome is “inactive”.

For `CN1C(=O)CCC1c1cccnc1` (stereo not given), which Potency [3] is on record?
Its Potency is “inactive”.

For `CC(C)(O)[C@H]1[C@H]2OC(=O)[C@@H]1[C@]1(O)C[C@H]3O[C@]34C(=O)O[C@H]2[C@]14C`, which Potency [1] is on record?
Its Potency is over 46 µM.

What about the outcome [2] of the same compound?
Its outcome is “inactive”.

With `CC[C@H](C)C(=O)O[C@H]1CCC=C2C=C[C@H](C)[C@H](CC[C@@H]3C[C@H](O)CC(=O)O3)C21` (stereo not given in full) as the compound, how does the Potency [3] read?
Its Potency is “inactive”.

Which Potency [1] does the source give for `COc1cc2c(cc1OC)-c1c(OC)c(OC)c(CO)c3c1[C@H](C2)N(C)CC3` here?
Its Potency is over 46 µM.

What about the outcome [2] of the same compound?
Its outcome is “inactive”.

For `Nc1ccn([C@@H]2O[C@H](CO)[C@@H](O)[C@@H]2O)c(=O)n1`, which Potency [3] is on record?
The Potency was “inactive”.

With `CN1CCC(OC(=O)C2c3ccccc3Oc3ccccc32)CC1` as the compound, how does the Potency [1] read?
Its Potency is over 20.6 µM.

For `COc1ccc2c(c1OC)C(=O)OC2C1c2c(cc3c(c2OC)OCO3)CCN1C` (stereo not given), which Potency [3] is on record?
The Potency was “inactive”.

Which Potency [1] does the source give for `Oc1cc2c(cc1O)[C@H]1c3ccccc3CN[C@H]1CC2` here?
The Potency was over 46 µM.

With `COc1cc2c(cc1OC)-c1c(O)c(OC)cc3c1[C@@H](C2)N(C)CC3` as the compound, how does the Potency [1] read?
The Potency was over 46 µM.

What about the outcome [2] of the same compound?
Its outcome is “inactive”.

Which results are given for `C[C@@]12CCC[C@](C)(C(=O)O)[C@@H]1CCc1ccc(O)cc12`?
Potency [1]: > 46 µM; outcome [2]: inactive

Which Potency [1] does the source give for `COC1=C[C@H]2[C@@H]3Cc4ccc(OC)c(O)c4[C@@]2(CCN3C)CC1=O` here?
The Potency was over 46 µM.

What about the outcome [2] of the same compound?
Its outcome is “inactive”.

Which Potency [3] does the source give for `COc1c2c(nc3ccccc13)OC(C(C)(O)CO)C2` (stereo not given) here?
Its Potency is “inactive”.

Which Potency [3] does the source give for `COc1cc2c(cc1OC)C(c1ccccc1)CN(C)CC2` (stereo not given) here?
Its Potency is “inactive”.

Which Potency [3] does the source give for `CNC(=O)[C@H]1O[C@@H](n2cnc3c(N)ncnc32)[C@H](O)[C@H]1O` here?
Its Potency is “inactive”.

Which Potency [3] does the source give for `C[C@H]1CC2[C@@H]3CCC4=CC(=O)C=C[C@]4(C)[C@@]3(Cl)[C@@H](O)C[C@]2(C)[C@@]1(O)C(=O)CO` (stereo not given in full) here?
The Potency was “inactive”.

With `Cc1ccccc1N1CCN(S(=O)(=O)C[C@]23CCC(CC2NC(=O)[C@@H](N)CCS(C)(=O)=O)C3(C)C)CC1` (stereo not given in full) as the compound, how does the Potency [3] read?
Its Potency is “inactive”.

Which Potency [3] does the source give for `CSc1nc(N)c2ncn([C@@H]3O[C@H](COP(=O)(O)OP(=O)(O)OP(=O)(O)O)[C@H](O)[C@H]3O)c2n1` here?
The Potency was “inactive”.

For `Nc1nc2c(nc(Br)n2C2O[C@H]3COP(=O)(O)O[C@@H]3C2O)c(=O)[nH]1` (stereo not given in full), which Potency [3] is on record?
Its Potency is “inactive”.

What does the source list for `COC[C@H]1OC(=O)c2coc3c2[C@@]1(C)C1=C(C3=O)[C@H]2CCC(=O)[C@@]2(C)C[C@H]1OC(C)=O`?
Potency [1]: 0.838 µM (active); outcome [2]: inactive; outcome [4]: inactive; outcome [5]: inactive

For `CCCCOC(=O)NS(=O)(=O)c1sc(CC(C)C)cc1-c1ccc(Cn2c(CC)nc3c(C)cc(C)nc32)cc1`, which outcome [4] is on record?
The outcome was “inactive”.

What about the outcome [5] of the same compound?
The outcome was “inactive”.

With `CC1(C)C(=O)N(CCN2CCC(C(=O)c3ccc(F)cc3)CC2)c2ccccc21` as the compound, how does the outcome [4] read?
Its outcome is “inactive”.

And the outcome [5]?
The outcome was “inactive”.

What about the Potency [3] of the same compound?
The Potency was “inactive”.

For `CCCCN1CCC(COC(=O)c2cc(Cl)c(N)c3c2OCCO3)CC1`, which outcome [4] is on record?
Its outcome is “inactive”.

And the outcome [5]?
Its outcome is “inactive”.

What about the Potency [3] of the same compound?
The Potency was “inactive”.

For `CCn1c(=O)c2[nH]c(-c3ccccc3)nc2n(CC)c1=O`, which outcome [4] is on record?
The outcome was “inactive”.

And the outcome [5]?
The outcome was “inactive”.

What about the Potency [3] of the same compound?
The Potency was “inactive”.

With `CCCC(=O)NCCc1c2n(c3ccc(OC)cc13)Cc1ccccc1-2` as the compound, how does the outcome [4] read?
The outcome was “inactive”.

What about the outcome [5] of the same compound?
The outcome was “inactive”.

What about the Potency [3] of the same compound?
The Potency was “inactive”.

Which outcome [4] does the source give for `O=S(=O)(O)C1CCNCC1` here?
The outcome was “inactive”.

What about the outcome [5] of the same compound?
Its outcome is “inactive”.

And the Potency [3]?
Its Potency is “inactive”.
